Assay results: PubChem BioAssay (EPA / NIEHS)
Where “and” joins values, the source holds several entries; their conditions need not be identical. Identical values can stand only once. A structure can be active in one record and inactive in another. Calls of active or inactive are those of the source. The calls were made as follows: active = hit-call score of the fitted dose curve at least 0.9, where 1 is the maximum; inactive = score below 0.9.

These compounds were tested on sulfotransferase 2A1 (SULT2A1), SULT2A1 (gene 6822) (assay: LTEA_HepaRG_SULT2A1: Life Technologies and Expression Analysis (LTEA) Assay for sulfotransferase 2A1 (SULT2A1) using HepaRG (AID 2283531)). Settings: mRNA level, 48 h; actives raise or lower the signal.
Procedure: LTEA_HepaRG is a cell based, multiplexed-readout assay that uses HepaRG, a human liver cell line, with measurements taken at 48 hours after chemical dosing on a 96-well plate.LTEA_HepaRG_SULT2A1 is one of 102 assay component(s) measured in the LTEA HepaRG cell culture assay. It is a marker of NR mediated transport.Data from the assay component LTEA_HepaRG_SULT2A1 was analyzed into 1 endpoint. This assay endpoint, LTEA_HepaRG_SULT2A1, was analyzed with bidirectional fitting relative to DMSO as the negative control and baseline of activity. Using a type of inducible reporter, measures of mRNA induction for gain or loss-of-signal activity can be used to understand regulation of transcription factor activity. To generalize the intended target to other relatable targets, this assay endpoint is annotated to the transferase intended target family, where the subfamily is sulfotransferase.
A total of 1060 chemcials from the ToxCast library were tested in eight-point concentration-response experiments. Cell culture and cytotoxicity assays were conducted at Thermo Fisher Scientific's Custom Services facility (Madison, WI). A single lot of human HepaRG cells (Thermo Fisher Scientific, Frederick, MD) was used for the cell culture experiments. 96-well format collagen type I coated plates of human HepaRG cells were prepared using established methods. Briefly, cryopreserved HepaRG cells were thawed, plated at a density of approximately 100,000 cells/well in HepaRG Thaw, Plate, and General Purpose media (HPRG770, Thermo Fisher Scientific), and incubated for 48 hours. 0.5% DMSO was selected as vehicle control to balance the requisite need of DMSO in HepaRG cultures to maintain differentiation (for example, baseline metabolism, proportions of hepatocytes vs. cholangiocytes), while enabling further hepatic receptor pathway activation (for example, PXR and CAR) in response to chemical exposure. 48 hours after plating, the culture medium was replaced with HepaRG Serum-Free Incudtion Media. Cells were exposed to each test chemical in duplicate and maintained in CO2 incubators for another 48 hours. Chemical plates were thawed to room temperature and 200x concentrations of treatment groups were prepared. 8-point conentration-reponse curves were made with the highest exposure at 100 uM, followed by half-log dilutions, all in 0.5% DMSO. Each test plate contained variouse controls, induction positive controls (1mM phenobarbital), cytotoxicity positive controls ([…] aflatoxin B1), vehicle controls (0.5% DMSO), and total lysis controls (0.5% DMSO). Cell morphology images were taken using an Essen IncuCyte FLR automated microscope, with six 96-well plates imaged in about 24 minutes. Images were captured and exported and JPEG files. Spent culture media was transfered to black-well plates for the LDH assay, and remaining media was sorted at -80 C for later use. Cells were treated with RLT buffer and frozen until shipped for gene expression analysis. Total RNA was isolated from the cell suspension in 75 uL of Buffer RLT (Qiagen, Germantown, MD 20874) by Quintiles/Expression Analysis (Durham, NC) using a custom isolation procedure. Total RNA from each plate well was transferred to a preamplification plate. Fluidigm's 96.96 Dynamic ArrayTM (Fluidigm, Amsterdam, the Netherlands) technology was used for gene expression analyses by quantitative reverse transcription polymerase chain reaction (qRT-PCR, performed by Quintiles/Expression Analysis, Durham, NC)89. Standard TaqManTM Assays (Applied Biosystems/ThermoFisher Scientific, Foster City, CA) were used to assess the expression of 93 genes selected based on their selectivity and sensitivity to important hepatic receptors known to be modulated by environmental chemicals; importance in human hepatocyte functionality; and hepatotoxicity. […]

Compound	outcome	AC50
CC(C)(C)C(O)C(Oc1ccc(Cl)cc1)n1cncn1 (stereo not given)	inactive	–
CC1(c2ccc(Oc3ccccc3)cc2)OC(=O)N(Nc2ccccc2)C1=O (stereo not given)	–	32.5 µM (active)
CNC(=O)/C=C(\C)OP(=O)(OC)OC	inactive	–
CCCN(CCOc1c(Cl)cc(Cl)cc1Cl)C(=O)n1ccnc1	–	34.9 µM (active)
COP(=O)(OC)OC=C(Cl)Cl	inactive	–
O=[N+]([O-])/N=C1\NCCN1Cc1ccc(Cl)nc1	–	31.8 µM (active)
CCc1ccc(C(=O)NN(C(=O)c2cc(C)cc(C)c2)C(C)(C)C)cc1	inactive	–
O=C(O)CCCOc1ccc(Cl)cc1Cl	inactive	–
CNC(=O)Oc1ccccc1OC(C)C	inactive	–
O=C(NC(=O)c1c(F)cccc1F)Nc1ccc(OC(F)(F)C(F)OC(F)(F)F)c(Cl)c1 (stereo not given)	inactive	–
C[C@H]1[C@H](c2ccc(Cl)cc2)SC(=O)N1C(=O)NC1CCCCC1	–	93.4 µM (active)
CCN(CC)C(=O)SCc1ccc(Cl)cc1	inactive	–
CN1CSC(=S)N(C)C1	inactive	–
N#Cc1c(Cl)c(Cl)c(Cl)c(C#N)c1Cl	inactive	–
O=C(O)COc1ccc(Cl)cc1Cl	inactive	–
CC(C)N(C(=O)COc1nnc(C(F)(F)F)s1)c1ccc(F)cc1	–	13.8 µM (active)
COc1nn(CSP(=S)(OC)OC)c(=O)s1	inactive	–
O=C(Nc1ccccc1)Nc1cnns1	–	50 µM (active)
COP(=S)(OC)Oc1ccc(SC)c(C)c1	inactive	–
O=S1OCC2C(CO1)C1(Cl)C(Cl)=C(Cl)C2(Cl)C1(Cl)Cl (stereo not given)	–	91.7 µM (active)

Compound	outcome	AC50
OCCOc1ccccc1	inactive	–
O=C(O)C(F)(F)C(F)(F)C(F)(F)C(F)(F)C(F)(F)C(F)(F)C(F)(F)F	inactive	–
Oc1ccc(Cl)cc1Cc1ccccc1	inactive	–
Clc1ccccc1-c1nnc(-c2ccccc2Cl)nn1	inactive	–
O=[N+]([O-])c1c(Cl)c(Cl)c(Cl)c(Cl)c1Cl	inactive	–
O=C1c2ccccc2C(=O)N1SC(Cl)(Cl)Cl	inactive	–
CCC(C)Nc1c([N+](=O)[O-])cc(C(C)(C)C)cc1[N+](=O)[O-] (stereo not given)	inactive	–
N#CN	inactive	–
Cc1[nH]c(=O)n(C(C)(C)C)c(=O)c1Cl	inactive	–
CC1(C)C(C=C(Cl)Cl)C1C(=O)OC(C#N)c1ccc(F)c(Oc2ccccc2)c1 (stereo not given)	–	50 µM (active)
O=S(=O)(O)C(F)(F)C(F)(F)C(F)(F)C(F)(F)C(F)(F)C(F)(F)C(F)(F)C(F)(F)F	inactive	7.51 µM (active) and 83 µM (active) and 85.1 µM (active)
CCOCN(C(=O)CCl)c1c(C)cccc1CC	–	83.8 µM (active)
CCC(C)(NC(=O)c1cc(Cl)c(C)c(Cl)c1)C(=O)CCl (stereo not given)	–	79.5 µM (active)
CCC(C)(C)C(=O)OC1=C(c2ccc(Cl)cc2Cl)C(=O)OC12CCCCC2	inactive	–
CC(C)(C)C(O)/C(=C\c1ccc(Cl)cc1Cl)n1cncn1 (stereo not given)	–	35.2 µM (active)
CNC(=O)Oc1cccc(N=CN(C)C)c1	inactive	–
CCCN(CCC)c1c([N+](=O)[O-])cc(C(F)(F)F)cc1[N+](=O)[O-]	inactive	–
CC[C@H](C)[C@H]1O[C@]2(C=C[C@@H]1C)C[C@@H]1C[C@@H](C/C=C(\C)[C@@H](O[C@H]3C[C@H](OC)[C@@H](O[C@H]4C[C@H](OC)[C@@H](O)[C@H](C)O4)[C@H](C)O3)[C@@H](C)/C=C/C=C3\CO[C@@H]4[C@H](O)C(C)=C[C@@H](C(=O)O1)[C@]34O)O2 (tested in a mixture with another compound)	–	8.58 µM (active)
CNC(=O)CSP(=S)(OC)OC	inactive	–
